MBNL1-CUG inh – blocks human MBNL1 binding to CUG repeat RNA. Q9NR56. Potency, µM (highest dose often 57.5 µM), without a hit: at the highest dose activity change, negative = inhibition, most hits filed as inhibitors. hit rate 0.036% among 280,000. TR-FRET MBNL1-His/biotin-(CUG)12 binding, 665/545 ratio; active = well fitted inhibition curve with a large enough effect in the signal ratio, with a control signal flat, not every such curve was filed as active; inconclusive = small, poorly fitted or top-dose-only effect, or effect the other way, or a change in a side signal; inactive = no such curve, though single readings can be large or run the other way; the % refers to the signal ratio; note: potency is the fitted concentration of half-maximal effect; % is set by controls: 0 for no effect and ±100 for the full control effect
Target sequence (Q9NR56 whole entry, looked up): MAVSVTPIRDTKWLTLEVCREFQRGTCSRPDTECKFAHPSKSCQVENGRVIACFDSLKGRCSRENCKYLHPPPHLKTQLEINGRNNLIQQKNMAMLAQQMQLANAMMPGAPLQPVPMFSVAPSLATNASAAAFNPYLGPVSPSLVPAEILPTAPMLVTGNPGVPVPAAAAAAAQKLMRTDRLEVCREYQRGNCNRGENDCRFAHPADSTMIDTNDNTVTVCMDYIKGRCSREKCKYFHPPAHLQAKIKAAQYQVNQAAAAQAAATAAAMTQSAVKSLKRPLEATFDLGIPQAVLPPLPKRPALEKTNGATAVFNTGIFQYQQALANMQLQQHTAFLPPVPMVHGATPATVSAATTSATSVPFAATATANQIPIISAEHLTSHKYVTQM
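His-tagged MBNL1 binding to biotinylated (CUG)12 RNA was measured by TR-FRET using terbium anti-His antibody (0.055 ng/ul final) and streptavidin-XL665 (5 nM final). Compounds were titrated 92 nM to 58 uM; 60 min at room temperature.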
Abeta yeast res – restores growth of yeast expressing A-beta42 peptide; yeast expressing A-beta42, growth rescue, OD600, 48 h; response scale: 0% DMSO, 100% iron-clioquinol control; Potency, µM (doses to about 46.1 µM), usual class: activators; hit rate 0.063% among 410,000; AID 1347071; note: potency is the fitted concentration of half-maximal effect; nearly all actives have a fitted effect of over 55% in size
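Growth rescue measured by 600 nm absorbance after 48 h yeast culture at 30 C with compound. Values normalized between DMSO and an equimolar ferric chloride plus clioquinol control.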
TDP-43 yeast inh – rescues yeast growth from TDP-43 toxicity. TDP-43 expressing yeast growth rescue, BacTiter-Glo, 24 h. Potency, µM (titrated, usually from 46.1 µM), for the others: at the top dose growth rescue (activation), usual class: activators. hit rate 1.8% among 410,000. AID 652104; note: potency is the fitted concentration of half-maximal effect; % of control where 0% means no effect; nearly all actives have a fitted effect of over 50% in size
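Readout is BacTiter-Glo luminescence of cell growth, so inhibitors register as activators. TDP-43-expressing yeast at OD600=0.02 in galactose medium, after raffinose pregrowth to mid-log, were incubated with compound for 24 hr at 30 deg C.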
aSyn yeast inh – rescues yeast growth from alpha-synuclein toxicity. Yeast expressing alpha-synuclein, growth rescue, BacTiter-Glo, 24 h. Potency, µM (top dose mostly 46.1 µM), inactives show at the highest dose growth rescue (activation), usual class: activators. hit rate 0.14% among 370,000; note: potency is the fitted concentration of half-maximal effect; % of control where 0% means no effect; nearly all actives have a fitted effect of over 65% in size
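Galactose-induced alpha-syn yeast (OD600=0.02, raffinose-pregrown) + pinned cpd, 24 hr, 30 deg C; growth by BacTiter-Glo luminescence. Growth restoration scores as activation.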
GRP78 ERSR act – ER stress response induction in glioma. U87-MG GRP78 promoter luciferase reporter, 16 h. Potency, µM, inactives show at the top dose activation, hits mostly activators. hit rate 0.02% among 420,000. AID 602332; note: potency is the fitted concentration of half-maximal effect; series mostly up to about 76 µM; % of control where 0% means no effect; nearly all actives have a fitted effect of over 35% in size
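Stably transfected U87-MG glioma cells carrying a GRP78-based luciferase sensor; 16 h compound incubation. Luminescence end-point read 10 min after Bright-Glo addition at room temperature.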
FUS suppressor – suppressors of FUS proteinopathy in yeast. S. cerevisiae FUS-expressing, growth rescue, OD600, 24 h. Potency, µM (top dose mostly 76.6 µM), usual class: activators. hit rate 0.24% among 390,000. AID 1347120;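 note: potency is the fitted concentration of half-maximal effect; plate controls were DMSO vehicle for no effect and reference control for full effect; nearly all actives have a fitted effect of over 55% in size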
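Quantitative HTS measuring growth restoration of FUS-toxic yeast. Galactose-induced cells (OD 0.005) were exposed 24hr at 30C to compounds at several concentrations, then absorbance at 600 nm was recorded.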
MBNL1-CUG FRET – confirmation of inhibitors of human MBNL1-poly(CUG) RNA binding; shares compounds with MBNL1-CUG inh; Potency, µM (highest dose often 57.6 µM), for inactives: top-dose activity change, negative = inhibition, actives largely listed as inhibitors; TR-FRET MBNL1-His / biotin-(CUG)12 binding, 60 min; AID 493199; hit rate 50% among 140
MBNL1-CUG Alpha – blocks MBNL1 binding to (CUG)12 RNA in AlphaScreen; shares compounds with MBNL1-CUG inh; AID 493205; AlphaScreen MBNL1-His / biotin-(CUG)12 binding; hit rate 30% among 140; Potency, µM (doses to about 57.7 µM), for inactives: at the highest dose activity, negative = inhibition, actives largely listed as inhibitors
* = called active by the depositor; i = inactive; ? = inconclusive; / = not tested or not shown; [ ] = dose if it differs, or a comment. An excerpt weighted towards active compounds, which were near 2% of everything screened. Unless noted, calls come from the whole dose curve; as a rule, active = well fitted curve in the direction sought with a large enough effect; inconclusive = small, poorly fitted or top-dose-only effect, or another doubt; inactive = no such curve, though single readings can be large; an effect the other way counts as inactive or inconclusive.

SMILES	MBNL1-CUG inh	Abeta yeast res	TDP-43 yeast inh	aSyn yeast inh	GRP78 ERSR act	FUS suppressor	others
CC1(O)CCN2C(=O)CCc3cccc1c32 (centres undefined)	/	i	13µM*	-7%[1.84 µM]	-2%	i
CC(C)CCC(=O)OC1CCC2C3CCC4=CC(=O)CC[C@]4(C)C3CC[C@]12C (some centres undefined)	/	/	/	/	5%	/
Oc1ccc2c3c1O[C@H]1c4[nH]c5c(c4C[C@@]4(O)[C@@H](C2)N(CC2CC2)CC[C@]314)C[C@@]1(O)[C@H]2Cc3ccc(O)c4c3[C@@]1(CCN2CC1CC1)[C@H]5O4	/	/	/	4%	-2%	/	MBNL1-CUG FRET=16µM*;MBNL1-CUG Alpha=11µM*
CS(=O)(=O)c1ccc(C(=O)C2C(=O)CCCC2=O)c([N+](=O)[O-])c1	/	/	/	/	-5%	/
CCOC(=O)C1(c2ccccc2)CCN(CCC(=O)Nc2ccc(C(=O)OC)cc2)CC1	/	i	2%	6%	1%	i
Cc1[nH]c2ccccc2c1C(=O)CN1CC=C(c2ccccc2)CC1	0%	i	-5%	0%	-2%	i
CN1C[C@H](CNC(=O)OCc2ccccc2)C[C@@H]2c3cccc4c3c(cn4C)C[C@H]21	?	i	8%	16%	-1%	i	MBNL1-CUG FRET=?;MBNL1-CUG Alpha=?
Oc1ccc2c3c1O[C@H]1c4[nH]c5ccccc5c4C[C@]4(O)[C@H](C2)N(CC2CC2)CC[C@@]314	/	/	/	/	-4%	/
CC12CC(=O)C3C(CCC4CC=CCC43C)C1CCC2=O (centres undefined)	/	i	10µM*	9%	-5%	/
Cc1ccccc1-n1nc(C)c2c1NC(=O)CSC2c1ccc(N(C)C)cc1 (centres undefined)	/	i	0%	/	/	?
CCCSc1cc(OC)c(CCN)cc1OC	/	/	/	/	-6%	/
CCCCN1C(=O)NC(=O)C2(Cc3c(nc4c(C)cccn4c3=O)N3CCc4ccccc4C32)C1=O (centres undefined)	?	i	35µM*	18%	-1%	?
Cc1cccc(C)c1-n1nnnc1C(c1cccc2ccccc12)N1CCC(n2c(=O)[nH]c3ccccc32)CC1 (centres undefined)	/	i	22µM*	-2%	-5%	i
Cc1ccccc1-n1nc(C)c2c1NC(=O)CSC2c1ccc(Cl)cc1 (centres undefined)	/	i	18µM*	/	/	i
Cc1nnc2n1-c1ccc(Cl)cc1C(c1ccccc1Cl)=NC2	/	/	/	/	2%	/
COc1cc(CCN)c(OC)cc1Br	/	/	/	/	-2%	/
C[C@]12CCC(=O)C(O)=C1CC[C@@H]1[C@@H]2CC[C@]2(C)C(=O)CC[C@@H]12	-8%	i	13µM*	3%	-4%	i
Cc1cccc(NC(=O)Oc2ccc(Cl)c3cccnc23)c1	/	i	?	0%	-1%	i
COc1cc(CC(C)N)c(OC)cc1Br (centres undefined)	/	/	/	/	-3%	/
